JMJD2C inh: human JMJD2C demethylase inhibition. Q9H3R0. GST-JMJD2C(1-420) H3K9me3 demethylation, DELFIA europium. inhibition, % at 2.35 µM. 0.069% of 330,000 active. AID 2099;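 active = more than half of a compound's replicate wells show inhibition beyond 50%, single wells judged on their own value; inconclusive = some, but no more than half, of replicates pass 50% inhibition; inactive = no replicate passes 50% inhibition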;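 note: signal counts dimethyl H3K9 product captured on neutravidin plate; 0% = median of DMSO wells and 100% = 0.3 times that DMSO median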
Target sequence (Q9H3R0 1-420 limits assumed): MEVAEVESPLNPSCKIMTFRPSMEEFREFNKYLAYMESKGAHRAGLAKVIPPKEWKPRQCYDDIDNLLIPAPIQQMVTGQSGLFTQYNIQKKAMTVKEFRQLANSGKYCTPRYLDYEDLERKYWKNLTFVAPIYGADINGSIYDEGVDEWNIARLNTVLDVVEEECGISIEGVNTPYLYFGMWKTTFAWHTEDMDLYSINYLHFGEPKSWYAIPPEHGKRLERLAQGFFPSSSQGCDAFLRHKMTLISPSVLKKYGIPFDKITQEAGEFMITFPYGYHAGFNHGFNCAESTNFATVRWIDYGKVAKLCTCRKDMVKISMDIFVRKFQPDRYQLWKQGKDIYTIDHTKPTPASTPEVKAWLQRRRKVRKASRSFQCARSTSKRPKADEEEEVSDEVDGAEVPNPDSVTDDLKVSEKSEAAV
MIN6 prolif: induces beta-cell replication in MIN6 cells; MIN6 cells proliferation, ATPlite luminescence, 48 h; cells starved in 0.2% serum; 100% = growth in 10% serum; proliferation, % at 10 µM; 0.29% of 330,000 active; AID 2380;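 active = compounds whose signal lies at least 3.5 SD above the mean of all wells on their plate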;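 note: 0% = DMSO-treated cells in low-serum medium and 100% = 10% serum control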
Granule exo inh: blocks lytic granule exocytosis | TALL-104 LAMP-1 surface exposure, flow cytometry; cells stimulated with thapsigargin and PMA | inhibition, % at 10 µM | 0.66% of 360,000 active | AID 651702;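 active = inhibition above about 55%, limit read from the data; inconclusive = no clear call, values can overlap the other calls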
M18AAP inhibitor: blocks P. falciparum M18 aspartyl aminopeptidase; recombinant PfM18AAP, H-Glu-NHMec fluorogenic cleavage; inhibition, % at 7.35 µM; 1.2% of 290,000 active;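 active = inhibition above the campaign mean inhibition over all tested compounds plus 3 SD, cut at about 28% in these data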;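 note: 0% = plate median of test compound wells and 100% = 2 mM ZnCl2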
ALR inh: inhibitors of human sulfhydryl oxidase ALR | P55789 | purified ALR, DTT oxidation, H2O2 HRP-luminol luminescence | inhibition, % (test concentration not listed) | 3.8% of 290,000 active | AID 485317;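 active = mean replicate inhibition above about 79%, with every replicate also reaching it, limit read from the data; inconclusive = only one of the two criteria met; inactive = mean below limit and not every replicate reaching it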
Target sequence (P55789 whole entry, looked up): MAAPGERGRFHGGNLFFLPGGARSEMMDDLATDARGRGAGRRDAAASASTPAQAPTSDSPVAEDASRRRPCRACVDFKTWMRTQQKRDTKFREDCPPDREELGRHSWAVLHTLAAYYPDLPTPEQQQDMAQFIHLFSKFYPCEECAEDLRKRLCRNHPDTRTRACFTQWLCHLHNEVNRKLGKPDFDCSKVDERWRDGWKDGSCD
SMARCA2 act: increases SMARCA2 function in MMTV reporter cells. 1% of 370,000 active. MG213 cells, MMTV-luciferase reporter, dexamethasone, overnight. activation, % at 9.1 µM; in the data active = activation above about 7.8%;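 note: 0% = vehicle wells and 100% = reference activator wells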
An asterisk follows results filed as active; ? = inconclusive; . = no result shown. Sampled rows, rich in hits. Any-hit rate of the full collection: about 5.4%.

SMILES	JMJD2C inh	MIN6 prolif	Granule exo inh	M18AAP inhibitor	ALR inh	SMARCA2 act
COc1cc(OC)cc(C(=O)Nc2ccc(S(=O)(=O)Nc3cc(C)nc(C)n3)cc2)c1	5.5	-1.5	.	5.1	85.2*	-0.7
O=C1CSCN1c1cc(Cl)ccc1Cl	20.4	-0.3	3.3	-16.9	42.3	-2.6
C=CCN1[C@H](Cc2ccccc2)COc2cccc(N3CCSCC3)c2S1(=O)=O	.	.	.	.	.	0.0
Cc1nn(C)cc1-c1n[nH]c(=S)n1-c1ccc(Cl)cc1	1.5	-1.5	2.2	29.8*	-0.6	-0.7
CCOc1ccc(-c2nnc(NC(=O)Cc3ccc(OC)cc3)o2)cc1	-13.7	-1.4	16.1	-5.4	0.9	-0.9
Cc1ccc(-n2c(Cc3cccs3)nnc2SCc2ccc([N+](=O)[O-])cc2)cc1	.	.	.	.	.	-5.4
C=CCN1C(=O)[C@@H](CC(=O)NCCCOCCCC)[C@]2(C(=O)OC)CCCCC=C12	.	.	.	.	.	-2.3
O=C(CSc1nnc(CNC(=O)c2cccs2)o1)c1ccc(Cl)cc1	5.5	0.3	0.4	13.2	38.8	-5.2
C[C@@H]1CN([C@@H](C)CO)C(=O)CCCn2nncc2CO[C@@H]1CN(C)S(=O)(=O)c1cccc(F)c1	.	.	0.4	.	.	1.5
CC(C)NC(=O)c1cccc2c(-c3ccc(F)c(F)c3)coc12	.	.	-5.1	.	.	1.9
CC1CC(C)CN(S(=O)(=O)c2ccc(C(=O)Nc3nnc(-c4cccs4)o3)cc2)C1 (configuration not stated)	10.1	-3.0	-1.5	0.5	72.3	-2.9
COc1ccc(-c2nc(CS(=O)CC(=O)NCc3cccnc3)c(C)o2)cc1 (configuration not stated)	-4.7	6.2	2.2	3.3	99.4*	1.6
O=C(CN1CCN(c2ccccc2)CC1)Nc1ccncc1	-23.1	-2.3	6.8	-3.4	99.1*	-3.9
CCOc1ccc(CSC(=N)N)cc1Cl	-3.1	-2.9	1.7	-2.2	99.5*	0.7
CCOC(=O)CSC1=Nc2ccccc2C2=NC(CC(=O)NCc3ccccc3)C(=O)N12 (configuration not stated)	7.6	-1.8	7.3	1.6	98.1*	-2.1
COc1ccccc1-c1n[nH]c(=S)n1-c1ccccc1	3.7	1.4	1.7	13.5	92.8*	6.0
CC(=O)c1ccc(OCCCOc2cccc3cccnc23)cc1	-9.2	0.3	-5.5	-3.1	-3.0	-2.5
COc1cc([N+](=O)[O-])ccc1NC(=S)NNC(=O)c1ccc2c(c1)OCO2	-2.5	-5.9	3.4	8.5	97.6*	0.4
Cc1ccc(-n2c(C)n[nH]c2=S)cc1	14.1	.	-1.0	30.2*	94.8*	-2.3
CCCN(CCC)c1cc(=O)nc2ccccn12	.	.	.	.	.	-3.1
CN(CC(=O)Nc1ccc(N2CCOCC2)cc1)C(=O)COc1ccccc1F	8.1	-2.4	3.5	1.8	77.8*	-1.0
COC(=O)C1CN(Cc2cn(Cc3ccc(Cl)cc3)nn2)CCS(=O)(=O)N1Cc1ccc(C)cc1 (configuration not stated)	.	.	.	.	.	-0.3
COC(=O)c1cc2c(c3c4ccccc4n(S(=O)(=O)c4ccc(C)cc4)c13)C(=O)N(Cc1ccccc1)C2	.	.	.	.	.	-4.7
Nc1nc2c(-c3ccc([N+](=O)[O-])cc3)nnn2c2ccccc12	.	.	.	.	.	-2.8
NS(=O)(=O)c1ccc(NC(=O)CSC2=NC(=O)C(c3ccccc3)C(=O)N2)cc1 (configuration not stated)	-6.5	-0.8	-4.8	4.7	99.1*	-5.9
SMILES	JMJD2C inh	MIN6 prolif	Granule exo inh	M18AAP inhibitor	ALR inh	SMARCA2 act
O=C1c2[nH]nc(-c3ccccc3)c2C(c2ccc(F)cc2)N1Cc1ccccc1 (configuration not stated)	.	.	.	.	.	1.9
CC(C)c1ccc(CC(=O)N2CCC2(C)C(=O)NS(=O)(=O)c2cccc(OC(F)F)c2)cc1 (configuration not stated)	.	.	11.3	.	.	-1.6
CCn1c(CSCc2ccc(F)cc2)nnc1SCC(=O)N1CCN(c2ccccc2)CC1	2.8	-3.0	1.0	0.6	96.8*	-1.3
O=C(NNc1nc2c(F)cccc2s1)C1COc2ccccc2O1 (configuration not stated)	0.4	-0.2	0.7	1.0	21.0	5.6
CC(=O)N(C1=C(N2CCOCC2)C(=O)c2ccccc2C1=O)c1ccc(C(=O)O)cc1	11.1	-2.2	2.9	5.8	-15.7	0.6
COc1ccc(C(=O)Nc2ccc(N3CCOCC3)cc2)cc1S(=O)(=O)N1CCOCC1	.	-1.9	-2.3	.	.	3.7
O=[N+]([O-])c1ccccc1N/N=C/c1cccc(O)c1O	-1.5	-4.8	-0.3	30.2*	.	0.3
C/C(CC(=O)NCc1ccco1)=N\NC(=O)Cc1cccc2ccccc12	-9.0	-0.2	-2.7	5.2	3.5	-0.1
CCN(CC)CCN1C(=O)C(=O)/C(=C(/O)c2ccc3c(c2)CC(C)O3)C1c1ccc(OC)cc1 (configuration not stated)	-1.8	0.2	92.1*	6.4	.	-2.8
COc1cc(/C=C2/NC(=O)N(Cc3ccccc3F)C2=O)ccc1Oc1ccc([N+](=O)[O-])cn1	1.0	0.0	-1.0	6.1	.	-2.8
CCOC(=O)N1CCC(NC(=O)CS(=O)Cc2nc(-c3ccc(Cl)cc3)oc2C)CC1 (configuration not stated)	-2.2	0.0	7.5	-17.3	98.7*	-3.4
COc1ccccc1N1CCN(CCc2n[nH]c(=S)n2-c2ccccc2)CC1	2.6	-2.1	-0.4	8.8	96.9*	-4.1
Cc1cnc(NC(=O)CSc2nnc(COc3c(C)cccc3C)o2)s1	-6.7	-1.0	-3.7	28.3*	-1.9	-0.8
O=C(N/N=C/c1ccc(N2CCCCC2)o1)c1ccccc1	-3.1	.	5.7	10.0	-45.5	-0.4
COc1ccc(CC(=O)Nc2ccccc2N2CCCC2)cc1OC	9.8	-4.6	0.3	20.9	97.8*	1.6
CCOC(=O)/C=C1\Nc2ccccc2OC1=O	-6.2	-1.9	-1.9	4.9	93.2*	-3.7
Cc1ccc(-c2ccc(CCC(=O)O)n2-c2ccc(C(=O)O)cc2)cc1	-2.8	-3.0	9.0	21.2	97.0*	0.5
N#CCCn1c(-c2nonc2NC(=O)c2ccccc2Cl)nc2ccccc21	-1.0	1.4	4.2	6.2	-5.8	-0.5
CN(C(=O)c1ccncc1)c1ccccc1	-9.1	-4.3	2.2	-4.2	-3.9	-2.1
CN(C)c1ccc(NC(=O)CN2CCc3ccccc3C2)cc1	5.6	-2.5	-4.7	13.9	99.4*	6.5
COc1ccc(-c2c(-c3ccc(O)cc3O)n[nH]c2C)cc1OC	-3.4	-0.1	-3.8	7.0	88.4*	.

Compound activity as filed in PubChem.
